# According to the supplement of paper PMC8728848:
# This is one part of a sample in which the strongest signals are shown more often than they occur.
# Columns and labels:
# Test in all cases: glycan array binding signal (z-score within array); higher = stronger binding
# Conditions in all cases: glycan notation: IUPAC condensed, linker removed
# [1] = target: Kdn(a2-3)Gal(b1-4)GlcNAc
# Outline: (§1)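 Negative Z-scores can be read as non-binding. The Z-score is calculated within each array and then averaged across arrays of one protein sequence at different concentrations or buffers and across linkers. Arrays, 3228 in all, were curated from the Consortium for Functional Glycomics database and kept only where the protein sequence was available.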
# [2] = target: Kdn(a2-3)Gal(b1-4)[Fuc(a1-3)]GlcNAc
# Outline: as §1
# [3] = target: Man(a1-2)Man(a1-2)Man(a1-3)Man
# Outline: as §1
# [4] = target: Man(a1-3)[Man(a1-6)]Man(b1-4)GlcNAc(b1-4)[Fuc(a1-6)]GlcNAc
# Outline: as §1
# [5] = target: Neu5Ac(a2-3)Gal
# Outline: as §1
# [6] = target: Neu5Ac(a2-3)Gal(b1-4)GlcNAc(b1-2)[Neu5Ac(a2-3)Gal(b1-4)GlcNAc(b1-6)]Man(a1-6)[Neu5Ac(a2-3)Gal(b1-4)GlcNAc(b1-2)Man(a1-3)]Man(b1-4)GlcNAc(b1-4)GlcNAc
# Outline: as §1
# [7] = target: Neu5Ac(a2-3)Gal(b1-4)GlcNAc(b1-3)Gal(b1-4)GlcNAc
# Outline: as §1
# [8] = target: Neu5Ac(a2-3)Gal(b1-4)GlcNAc(b1-3)Gal(b1-4)GlcNAc(b1-2)Man(a1-3)[Neu5Ac(a2-3)Gal(b1-4)GlcNAc(b1-3)Gal(b1-4)GlcNAc(b1-2)Man(a1-6)]Man(b1-4)GlcNAc(b1-4)GlcNAc
# Outline: as §1
# [9] = target: Neu5Ac(a2-3)Gal(b1-4)[Fuc(a1-3)]GlcNAc(b1-2)Man
# Outline: as §1
# [10] = target: Neu5Ac(a2-3)GalNAc
# Outline: as §1
# [11] = target: Neu5Ac(a2-6)Gal(b1-4)GlcNAc
# Outline: as §1
# [12] = target: Neu5Ac(a2-6)Gal(b1-4)GlcNAc(b1-2)Man(a1-6)Man(b1-4)GlcNAc(b1-4)GlcNAc
# Outline: as §1
# [13] = target: Neu5Ac(a2-6)Gal(b1-4)GlcNAc(b1-2)Man(a1-6)[Man(a1-3)]Man(b1-4)GlcNAc(b1-4)GlcNAc
# Outline: as §1
# [14] = target: Neu5Ac(a2-6)Gal(b1-4)GlcNAc(b1-3)Gal(b1-4)[Fuc(a1-3)]GlcNAc(b1-3)Gal(b1-4)[Fuc(a1-3)]GlcNAc
# Outline: as §1
# [15] = target: Neu5Ac(a2-8)Neu5Ac(a2-8)Neu5Ac
# Outline: as §1
# [16] = target: Neu5Ac9Ac(a2-3)Gal(b1-3)GlcNAc
# Outline: as §1
# [17] = target: Neu5Ac9Ac(a2-6)Gal(b1-4)GlcNAc
# Outline: as §1
# [18] = target: Neu5Gc(a2-3)Gal(b1-4)Glc
# Outline: as §1
binder,measurement,setting,value
FliD (Clostridium difficile) (protein) MSSISPVRVTGLSGNFDMEGIIEASMIRDKEKVNKAKQDQQIVKWKQEIYRDIIKESKNLYDKYLNGDSPNSITNKKAYSATRITSSDESIIVAKGSAGAEKINYQFAVSQMAEPAKVTIKLNSSDPIVQQFPPNASGASSLNIGGVNIPISEQDTTSTIVSKINSLCADNDIRASYSEMTGELIISRKQTGSSSDIDLKVIGNDSLAGQIASDNGITFTTDASGTKSAVVYGKNLEADVTDDQGRVTHISKEQNSFKIDNIDYNVNSKGSAKLVSVTDTEEATKNMKAFVDDYNALMDKVYGLVTTKKSKDYPPLTDEQKDDMTTEEIEKWEKKAKEGILRNDDELRAFVEDIQSMFFGDADTIIALRKLGISEHENYNKKGQISFNADTFSKALIDDSDKVYKALAGYSSNYDDKGMFEKLKKIVFEYSGSSASKLTKKAGMENSSSASQNVYSKQIAEQERNISRLVEKMNDKEKRLYAKYSALESLLNKYSSQMNYFSQAQGN,glycan array binding signal (z-score),[1],-0.204
same,glycan array binding signal (z-score),[2],0.919
same,glycan array binding signal (z-score),[3],-0.247
same,glycan array binding signal (z-score),[4],-0.274
same,glycan array binding signal (z-score),[5],-0.168
same,glycan array binding signal (z-score),[6],-0.056
same,glycan array binding signal (z-score),[7],-0.084
same,glycan array binding signal (z-score),[8],-0.025
same,glycan array binding signal (z-score),[9],-0.222
same,glycan array binding signal (z-score),[10],1.09
same,glycan array binding signal (z-score),[11],-0.197
same,glycan array binding signal (z-score),[12],-0.179
same,glycan array binding signal (z-score),[13],-0.197
same,glycan array binding signal (z-score),[14],-0.193
same,glycan array binding signal (z-score),[15],-0.239
same,glycan array binding signal (z-score),[16],0.957
same,glycan array binding signal (z-score),[17],-0.19
same,glycan array binding signal (z-score),[18],-0.194
